For experiment [1], the target named is T1, Tyrosine-protein kinase receptor TYRO3 (Homo sapiens) (UniProt Q06418).
T1 sequence (whole entry): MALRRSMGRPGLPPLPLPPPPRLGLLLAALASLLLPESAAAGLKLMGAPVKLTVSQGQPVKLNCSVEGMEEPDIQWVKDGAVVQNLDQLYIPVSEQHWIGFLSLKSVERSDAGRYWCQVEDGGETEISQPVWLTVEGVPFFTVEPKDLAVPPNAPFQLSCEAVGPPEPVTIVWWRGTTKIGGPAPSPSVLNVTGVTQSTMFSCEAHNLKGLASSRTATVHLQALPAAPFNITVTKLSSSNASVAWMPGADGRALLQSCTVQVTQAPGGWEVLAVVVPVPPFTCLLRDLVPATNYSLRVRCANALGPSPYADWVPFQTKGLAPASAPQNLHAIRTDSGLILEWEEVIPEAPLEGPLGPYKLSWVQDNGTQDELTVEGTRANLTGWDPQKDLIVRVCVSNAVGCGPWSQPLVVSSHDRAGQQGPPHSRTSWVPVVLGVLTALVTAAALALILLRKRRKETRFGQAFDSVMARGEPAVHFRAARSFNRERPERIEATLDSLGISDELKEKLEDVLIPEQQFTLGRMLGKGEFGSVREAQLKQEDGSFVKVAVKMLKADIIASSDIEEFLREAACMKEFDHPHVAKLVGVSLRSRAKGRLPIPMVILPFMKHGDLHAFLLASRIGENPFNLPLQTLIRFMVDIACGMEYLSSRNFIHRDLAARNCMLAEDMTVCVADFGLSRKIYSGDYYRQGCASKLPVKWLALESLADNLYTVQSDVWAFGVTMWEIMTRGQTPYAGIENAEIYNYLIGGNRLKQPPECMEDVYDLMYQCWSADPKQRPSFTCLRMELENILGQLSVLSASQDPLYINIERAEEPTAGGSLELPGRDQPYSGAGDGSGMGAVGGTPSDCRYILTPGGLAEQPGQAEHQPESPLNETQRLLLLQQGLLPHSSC
Particulars: at 1 µM.

Experiment [2] addresses Tyrosine-protein kinase Yes (Homo sapiens) (UniProt P07947). Particulars: at 0.1 µM.
Experiment [3] shares this target. Particulars: at 1 µM.
In experiment [4] the target is T2, Tyrosine-protein kinase ZAP-70 (Homo sapiens) (UniProt P43403).
T2 sequence (whole entry): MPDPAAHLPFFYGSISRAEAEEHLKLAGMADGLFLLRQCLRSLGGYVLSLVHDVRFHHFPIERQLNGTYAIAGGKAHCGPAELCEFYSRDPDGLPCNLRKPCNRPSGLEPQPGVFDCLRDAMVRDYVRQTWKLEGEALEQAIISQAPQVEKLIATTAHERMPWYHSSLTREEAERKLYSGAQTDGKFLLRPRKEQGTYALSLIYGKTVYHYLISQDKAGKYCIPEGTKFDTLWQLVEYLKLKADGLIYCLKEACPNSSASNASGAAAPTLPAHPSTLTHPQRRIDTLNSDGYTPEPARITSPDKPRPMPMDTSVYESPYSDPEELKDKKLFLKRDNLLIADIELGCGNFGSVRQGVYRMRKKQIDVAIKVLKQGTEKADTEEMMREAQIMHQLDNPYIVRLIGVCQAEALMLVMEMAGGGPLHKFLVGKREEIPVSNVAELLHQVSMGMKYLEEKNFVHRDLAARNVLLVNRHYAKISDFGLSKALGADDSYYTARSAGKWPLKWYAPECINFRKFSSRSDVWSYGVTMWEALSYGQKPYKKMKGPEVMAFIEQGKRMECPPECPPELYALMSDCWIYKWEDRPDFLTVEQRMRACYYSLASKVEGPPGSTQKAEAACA
Particulars: at 0.1 µM.

For experiment [5], the target named is T2, Tyrosine-protein kinase ZAP-70 (Homo sapiens). The note with it: at 1 µM.
The target of experiment [6] is Serine/threonine-protein kinase B-raf (Homo sapiens) (UniProt P15056). Particulars: at 0.1 µM.
The target is the same in experiment [7]. The note with it: at 1 µM.
Experiment [8] deals with Serine/threonine-protein kinase B-raf (Homo sapiens), P15056 [V600E]. Particulars: at 0.1 µM.
The test system is the same in experiment [9]. The note with it: at 1 µM.
The target in experiment [10] is RAF proto-oncogene serine/threonine-protein kinase (Homo sapiens) (UniProt P04049). Particulars: at 0.1 µM.
Experiment [11] has the same target. Particulars: at 1 µM.
Experiment [12] deals with T3, Interleukin-1 receptor-associated kinase 4 (Homo sapiens) (UniProt Q9NWZ3).
T3 sequence (whole entry): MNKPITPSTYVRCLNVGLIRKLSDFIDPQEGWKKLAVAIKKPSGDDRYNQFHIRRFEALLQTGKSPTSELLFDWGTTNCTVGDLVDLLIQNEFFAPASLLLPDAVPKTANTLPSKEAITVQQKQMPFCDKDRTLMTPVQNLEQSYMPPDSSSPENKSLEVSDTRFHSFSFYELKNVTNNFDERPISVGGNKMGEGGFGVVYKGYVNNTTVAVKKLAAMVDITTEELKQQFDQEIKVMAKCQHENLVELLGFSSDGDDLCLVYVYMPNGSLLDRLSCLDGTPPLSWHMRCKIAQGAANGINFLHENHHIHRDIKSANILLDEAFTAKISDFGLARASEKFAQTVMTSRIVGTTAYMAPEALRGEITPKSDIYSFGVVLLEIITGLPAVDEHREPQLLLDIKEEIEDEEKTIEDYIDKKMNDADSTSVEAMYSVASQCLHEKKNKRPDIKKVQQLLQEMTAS
Particulars: at 0.1 µM.

Experiment [13] deals with T3, Interleukin-1 receptor-associated kinase 4 (Homo sapiens). Particulars: at 1 µM.
Experiment [14] deals with Leucine-rich repeat serine/threonine-protein kinase 2 (Homo sapiens) (UniProt Q5S007). Particulars: at 0.1 µM.
For experiment [15] the target is unchanged. The note with it: at 1 µM.
Experiment [16] deals with Leucine-rich repeat serine/threonine-protein kinase 2 (Homo sapiens), Q5S007 [G2019S]. Particulars: at 0.1 µM.
The test system is the same in experiment [17]. The note with it: at 1 µM.

Consider 7 compounds from ChEMBL document CHEMBL1961873, “Compounds: GSK PKIS; Assays: Nanosyn kinase panel” (2012).

Values joined by “and” are separate entries in the source; they are usually repeats but may differ in a detail not shown here. Identical values can stand only once.

Sequence of Tyrosine-protein kinase Yes (Homo sapiens) (P07947 2-543 limits assumed): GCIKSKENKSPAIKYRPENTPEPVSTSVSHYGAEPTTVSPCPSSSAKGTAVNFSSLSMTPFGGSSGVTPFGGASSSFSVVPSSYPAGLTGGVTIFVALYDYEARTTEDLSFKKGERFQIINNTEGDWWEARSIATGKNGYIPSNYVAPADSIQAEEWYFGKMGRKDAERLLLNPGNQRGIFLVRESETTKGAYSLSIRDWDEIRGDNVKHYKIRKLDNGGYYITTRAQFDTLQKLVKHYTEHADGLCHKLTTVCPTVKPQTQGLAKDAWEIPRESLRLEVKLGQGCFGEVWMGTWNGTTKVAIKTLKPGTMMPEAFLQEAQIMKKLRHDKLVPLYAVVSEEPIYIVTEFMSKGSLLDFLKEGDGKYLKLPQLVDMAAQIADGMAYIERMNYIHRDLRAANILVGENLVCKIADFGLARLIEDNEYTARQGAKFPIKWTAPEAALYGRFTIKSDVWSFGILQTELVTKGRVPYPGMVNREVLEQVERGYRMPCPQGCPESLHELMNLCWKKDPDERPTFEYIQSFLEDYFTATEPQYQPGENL
Sequence of Serine/threonine-protein kinase B-raf (Homo sapiens), P15056 [V600E] (P15056 whole entry V600E): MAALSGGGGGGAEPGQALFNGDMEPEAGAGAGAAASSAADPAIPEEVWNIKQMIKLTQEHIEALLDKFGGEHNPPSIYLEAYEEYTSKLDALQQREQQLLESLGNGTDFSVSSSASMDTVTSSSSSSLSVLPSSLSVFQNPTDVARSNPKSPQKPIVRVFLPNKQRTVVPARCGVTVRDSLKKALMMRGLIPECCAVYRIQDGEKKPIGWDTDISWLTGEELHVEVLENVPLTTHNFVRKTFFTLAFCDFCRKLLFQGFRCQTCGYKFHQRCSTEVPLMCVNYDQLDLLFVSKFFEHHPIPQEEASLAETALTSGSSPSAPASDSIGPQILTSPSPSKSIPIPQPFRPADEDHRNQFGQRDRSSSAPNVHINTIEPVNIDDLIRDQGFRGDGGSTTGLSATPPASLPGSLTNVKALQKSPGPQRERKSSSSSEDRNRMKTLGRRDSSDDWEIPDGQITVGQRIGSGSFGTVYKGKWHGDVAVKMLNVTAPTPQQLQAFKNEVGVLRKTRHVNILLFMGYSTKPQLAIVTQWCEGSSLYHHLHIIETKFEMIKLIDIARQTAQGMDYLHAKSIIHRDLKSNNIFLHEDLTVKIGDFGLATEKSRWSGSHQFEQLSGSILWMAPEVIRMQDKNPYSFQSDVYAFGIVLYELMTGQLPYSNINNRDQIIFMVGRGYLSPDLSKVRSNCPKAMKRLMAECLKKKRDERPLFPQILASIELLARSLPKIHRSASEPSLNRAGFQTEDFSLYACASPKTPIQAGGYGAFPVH
Sequence of Leucine-rich repeat serine/threonine-protein kinase 2 (Homo sapiens) (Q5S007 whole entry): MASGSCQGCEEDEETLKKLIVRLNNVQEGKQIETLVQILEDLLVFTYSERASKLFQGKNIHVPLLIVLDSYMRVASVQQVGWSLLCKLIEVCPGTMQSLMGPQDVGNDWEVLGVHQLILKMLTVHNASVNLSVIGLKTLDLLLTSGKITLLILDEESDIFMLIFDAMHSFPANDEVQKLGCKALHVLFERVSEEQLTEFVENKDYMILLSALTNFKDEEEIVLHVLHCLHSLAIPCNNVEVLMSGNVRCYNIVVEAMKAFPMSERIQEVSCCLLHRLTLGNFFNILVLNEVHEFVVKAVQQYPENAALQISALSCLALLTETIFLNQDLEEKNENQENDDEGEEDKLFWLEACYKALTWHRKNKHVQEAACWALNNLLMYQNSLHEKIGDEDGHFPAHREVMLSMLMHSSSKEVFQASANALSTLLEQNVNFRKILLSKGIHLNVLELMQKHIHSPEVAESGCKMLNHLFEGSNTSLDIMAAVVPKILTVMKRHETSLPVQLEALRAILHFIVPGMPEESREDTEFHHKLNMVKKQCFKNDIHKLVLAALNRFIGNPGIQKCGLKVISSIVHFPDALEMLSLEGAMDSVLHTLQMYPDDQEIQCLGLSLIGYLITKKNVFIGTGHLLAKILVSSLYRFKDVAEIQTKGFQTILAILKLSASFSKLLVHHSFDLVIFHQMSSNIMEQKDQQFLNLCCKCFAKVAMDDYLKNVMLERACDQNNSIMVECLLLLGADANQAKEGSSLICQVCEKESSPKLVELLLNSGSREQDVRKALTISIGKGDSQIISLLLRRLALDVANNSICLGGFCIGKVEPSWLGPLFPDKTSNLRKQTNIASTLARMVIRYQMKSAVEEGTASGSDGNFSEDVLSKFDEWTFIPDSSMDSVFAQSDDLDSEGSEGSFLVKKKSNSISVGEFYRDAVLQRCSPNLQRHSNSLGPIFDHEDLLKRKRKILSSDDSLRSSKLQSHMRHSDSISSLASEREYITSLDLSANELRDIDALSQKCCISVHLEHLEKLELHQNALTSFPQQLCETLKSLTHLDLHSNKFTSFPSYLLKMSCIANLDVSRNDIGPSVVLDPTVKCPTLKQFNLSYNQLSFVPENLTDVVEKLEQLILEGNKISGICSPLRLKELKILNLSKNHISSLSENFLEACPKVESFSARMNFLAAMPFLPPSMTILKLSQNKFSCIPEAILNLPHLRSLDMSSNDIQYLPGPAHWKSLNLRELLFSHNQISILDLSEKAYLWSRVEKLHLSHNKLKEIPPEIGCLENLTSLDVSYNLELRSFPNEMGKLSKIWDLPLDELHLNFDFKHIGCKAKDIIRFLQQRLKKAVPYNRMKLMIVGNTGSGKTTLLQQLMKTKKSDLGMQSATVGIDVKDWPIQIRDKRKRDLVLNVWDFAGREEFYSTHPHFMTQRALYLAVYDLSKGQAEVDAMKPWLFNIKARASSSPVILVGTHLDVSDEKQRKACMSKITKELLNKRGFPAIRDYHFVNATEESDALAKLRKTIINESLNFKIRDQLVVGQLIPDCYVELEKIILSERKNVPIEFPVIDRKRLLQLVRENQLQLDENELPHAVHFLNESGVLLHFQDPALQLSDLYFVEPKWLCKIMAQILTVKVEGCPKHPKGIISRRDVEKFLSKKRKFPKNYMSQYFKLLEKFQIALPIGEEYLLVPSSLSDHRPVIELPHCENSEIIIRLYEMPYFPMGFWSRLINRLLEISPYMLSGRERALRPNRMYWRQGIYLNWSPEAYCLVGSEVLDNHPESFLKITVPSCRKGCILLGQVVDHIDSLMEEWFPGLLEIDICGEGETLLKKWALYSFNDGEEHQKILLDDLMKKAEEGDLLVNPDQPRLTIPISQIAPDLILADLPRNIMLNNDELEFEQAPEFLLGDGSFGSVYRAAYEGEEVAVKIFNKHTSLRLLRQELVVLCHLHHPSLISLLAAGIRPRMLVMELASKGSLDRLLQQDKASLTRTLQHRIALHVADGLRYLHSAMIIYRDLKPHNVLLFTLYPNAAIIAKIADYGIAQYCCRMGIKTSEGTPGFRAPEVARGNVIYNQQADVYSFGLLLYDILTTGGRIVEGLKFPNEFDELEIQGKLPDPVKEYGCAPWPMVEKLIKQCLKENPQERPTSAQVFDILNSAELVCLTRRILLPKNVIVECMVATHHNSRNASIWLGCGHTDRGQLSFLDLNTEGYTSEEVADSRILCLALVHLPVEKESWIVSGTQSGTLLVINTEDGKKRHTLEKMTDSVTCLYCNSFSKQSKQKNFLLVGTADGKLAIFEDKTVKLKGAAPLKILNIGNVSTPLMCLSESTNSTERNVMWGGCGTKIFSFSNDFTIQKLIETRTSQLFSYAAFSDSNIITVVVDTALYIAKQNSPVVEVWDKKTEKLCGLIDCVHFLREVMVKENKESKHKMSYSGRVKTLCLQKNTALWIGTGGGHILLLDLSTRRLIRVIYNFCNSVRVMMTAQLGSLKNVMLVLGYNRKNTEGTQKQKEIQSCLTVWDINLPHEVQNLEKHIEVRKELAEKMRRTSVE
Sequence of Serine/threonine-protein kinase B-raf (Homo sapiens) (P15056 whole entry): as the sequence (P15056 whole entry V600E) above, with E600V counted along it
Sequence of Leucine-rich repeat serine/threonine-protein kinase 2 (Homo sapiens), Q5S007 [G2019S] (Q5S007 whole entry G2019S): as the sequence (Q5S007 whole entry) above, with G2019S counted along it
Sequence of RAF proto-oncogene serine/threonine-protein kinase (Homo sapiens) (P04049 whole entry): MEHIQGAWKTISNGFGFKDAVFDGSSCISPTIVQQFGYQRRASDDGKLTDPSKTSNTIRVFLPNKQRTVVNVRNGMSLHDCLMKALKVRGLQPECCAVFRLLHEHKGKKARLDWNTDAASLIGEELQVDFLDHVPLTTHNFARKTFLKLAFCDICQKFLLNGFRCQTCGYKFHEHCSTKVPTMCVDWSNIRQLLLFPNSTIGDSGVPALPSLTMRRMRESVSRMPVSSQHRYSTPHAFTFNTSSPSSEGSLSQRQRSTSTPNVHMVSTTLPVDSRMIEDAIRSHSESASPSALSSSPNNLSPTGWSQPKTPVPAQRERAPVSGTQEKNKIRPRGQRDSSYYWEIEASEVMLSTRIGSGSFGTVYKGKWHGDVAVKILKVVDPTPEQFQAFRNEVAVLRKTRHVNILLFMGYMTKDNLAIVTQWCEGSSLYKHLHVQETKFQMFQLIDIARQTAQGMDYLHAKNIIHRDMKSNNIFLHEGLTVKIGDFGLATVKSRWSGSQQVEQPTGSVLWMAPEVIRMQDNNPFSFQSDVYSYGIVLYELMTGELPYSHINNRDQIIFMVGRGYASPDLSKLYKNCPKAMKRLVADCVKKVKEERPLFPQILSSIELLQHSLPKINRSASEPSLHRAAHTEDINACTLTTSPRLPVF

`CS(=O)(=O)CCNCc1ccc(-c2ccc3ncnc(Nc4ccc(OCc5cccc(C(F)(F)F)c5)cc4)c3c2)o1`: the inhibition in [1] was 0.73%; in experiment [2] it was 0.5%; in experiment [3] it was 5.33%; in experiment [4] it was 3.18%; in experiment [5], 0.41%; in [6] it was 6.08%. Besides, the inhibition in [7] is 8.69%; in experiment [8], 4.37%; in experiment [9], 5.8%; in [10], 1.96%; in [11], -2.29%; in experiment [12], 2.1%. For the same compound, the inhibition was found to be 3.11% in [13]; 1.61% in [14]; 5.55% in experiment [15]; 4.24% in experiment [16]; 7.8% in [17].
Turning to `CC1=C(C(=O)Nc2ccc3[nH]nc(C)c3c2)C(c2ccc(C(F)(F)F)cc2)CC(=O)N1` (centres undefined), the inhibition in [1] was determined as 2.61%; in [2] it was 2.7%; in experiment [3], 11.8%; in [4], 0.65%; in experiment [5], 2.13%; in experiment [6], 6.25%. The inhibition in experiment [7] is 38.8%; in experiment [8], 5.77%; in experiment [9], 37.9%; in [10] it was 3.79%; in [11], -1.39%; in experiment [12], -3.01%. The inhibition in experiment [13] came to 1.5%; in [14], 5.54%; in [15], 21.3%; in [16], 9.85%; in experiment [17], 49.5%.
For `Cc1cc(O)cc(C)c1/C=C/c1cncc(C(=O)OC(C)(C)C)c1`, the inhibition came to 4.32% in experiment [1]; 5.5% in experiment [2]; 31.1% in experiment [3]; 1.34% in experiment [4]; 1.02% in experiment [5]; 4.14% in experiment [6]. Further, the inhibition in experiment [7] was 7.71%; in experiment [8], 3.83%; in experiment [9] it was 6.09%; in experiment [10], 3.1%; in experiment [11], -0.4%; in [12] it was 3.06%. Also, the inhibition in experiment [13] is 1.36%; in experiment [14], 6.27%; in experiment [15], 9.43%; in experiment [16], 6.75%; in experiment [17], 10.9%.
On to `Nc1nonc1-c1nc2cnccc2n1C1CC1`, for which the inhibition in experiment [1] was 4.53% and 2.7%; in [2], -0.59% and 1.1%; in experiment [3], 1.1% and 2.73%; in experiment [4], 0.56% and -1.17%; in experiment [5], 3.98% and -1.48%; in experiment [6] it was 5.09% and 3.82%. For the same compound, the inhibition in experiment [7] is 9.07% and 5.15%; in experiment [8], 4.37% and 3.69%; in experiment [9] it was 8.28% and 5.87%; in [10], 6.05% and 2.66%; in experiment [11], 5.43% and 2.92%; in experiment [12], -0.18% and 2.38%. Also, the inhibition was 2.91% and 1.65% in experiment [13]; 8.81% and 0.08% in [14]; 15.4% and 10.4% in experiment [15]; 13.3% and 5.33% in experiment [16]; 44.6% and 35% in experiment [17].
In the case of `c1ccc(-c2n[nH]cc2-c2ccnc(-c3ccc(OCCn4ccnc4)cc3)c2)nc1`, the inhibition in [1] stood at 1.47%; in experiment [2], 1.05%; in experiment [3], 8.13%; in experiment [4], 2.15%; in [5], 2.34%; in [6], 2.04%. For the same compound, the inhibition is 1.85% in experiment [7]; 0.71% in experiment [8]; 1.34% in experiment [9]; -0.53% in [10]; -2.1% in experiment [11]; 4.92% in experiment [12]. For the same compound, the inhibition worked out at 0.82% in experiment [13]; 0.79% in experiment [14]; 7.44% in [15]; 3.12% in [16]; 14.5% in experiment [17].
Consider `CN1CCN(Cc2ccc(-c3cc4ncnc(Nc5ccc(OCc6cccc(F)c6)c(Cl)c5)c4s3)o2)CC1`, for which the inhibition is 12.4% and 17.4% in experiment [1]; 14% and 15.7% in [2]; 58.6% and 60.3% in experiment [3]; 1.12% and 6.43% in experiment [4]; 7.67% and 11.7% in experiment [5]; 4.33% and 8.54% in [6]. For the same compound, the inhibition was 5.51% and 9.42% in experiment [7]; 3.61% and 9.64% in experiment [8]; 4.75% and 9.2% in [9]; -0.28% and 16.3% in [10]; -2.88% and 11.7% in experiment [11]; 0.28% and 1.52% in experiment [12]. The inhibition in experiment [13] is 0.56% and 2.95%; in [14] it was 2.03% and 2.75%; in [15], 6.29% and 5.13%; in [16], 4.59% and 4.9%; in [17], 7.45% and 5.92%.
With `CCN1CCC(C(=O)Nc2n[nH]c3nnc(-c4cccc(F)c4F)cc23)CC1`, the inhibition is 1.67% in experiment [1]; 2.36% in experiment [2]; -0.1% in experiment [3]; -1.24% in experiment [4]; 2.19% in [5]; -0.36% in experiment [6]. The inhibition was 0.01% in experiment [7]; 1.12% in experiment [8]; 1.24% in [9]; -4.36% in experiment [10]; -2.59% in [11]; 0.27% in [12]. In addition, the inhibition came out at 0.13% in experiment [13]; 1.99% in experiment [14]; 3.27% in experiment [15]; 2.15% in [16]; 1.7% in experiment [17].
